Inconclusive results are not listed. The source made the active and inactive calls. The call rests on the fitted dose curve; in most records, active means well fitted curve in the direction sought with a large enough effect; inconclusive means small, poorly fitted or top-dose-only effect, or another doubt; inactive means no such curve, though single readings can be large or run the other way.

This assay relates to NanoLuc luciferase (engineered Oplophorus gracilirostris luciferase). Briefly: Confirmatory Nanoluciferase (NLuc) qHTS assay for identification of artifact compounds. Further: % of control where 0% means no effect. The settings on record: secreted NLuc in S16 cell medium, luminescence, 5 min; series mostly up to 39 µM; activity change, negative = inhibition: at the top concentration. The procedure, abridged: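 Conditioned medium from NLuc-expressing S16 cells (diluted 1:55) as enzyme source; compounds 15 min at room temperature, then Nano-Glo substrate for 5 min. Luminescence normalized to no-enzyme and DMSO controls, fitted to 4-parameter Hill equation.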
Take `COc1ccc(-c2c3c(=O)n(C)c(=O)n(C)c3c3n2-c2ccccc2NC3c2ccccc2OC)cc1` (stereo not given): the “activity change, negative = inhibition” value is -3.51% (inactive).

For the compound `CCOC(=O)c1ccc(N2C(=O)c3[nH]nc(-c4ccc(C)cc4)c3C2c2ccc(O)cc2)cc1` (stereo not given), the “activity change, negative = inhibition” value was -2.76% (inactive).

Take `CCOC(=O)c1c(S(=O)(=O)NCC(=O)Nc2ccc(F)cc2C)c(C)n(C)c1C`: the “activity change, negative = inhibition” value was -2.68% (inactive).

`Cc1ccc2[nH]c(CSc3nnc(C)s3)cc(=O)c2c1`: the “activity change, negative = inhibition” value was -2.56% (inactive).

In the case of `Cc1ccc2nc(-c3cccnc3)c(Nc3ccccc3C)n2c1`, the “activity change, negative = inhibition” value was 3.45% (inactive).

`COC(=O)C1=CO[C@@H](O[C@@H]2O[C@H](CO)[C@@H](O)[C@H](O)[C@H]2O)C2C(CO)=CCC12` (stereo not given in full): the “activity change, negative = inhibition” value is -0.305% (inactive).

On to `O=C(NCCC1=CCCCC1)c1ccc2c(c1)N(Cc1cccc(Cl)c1)C(=O)c1ccccc1S2=O` (stereo not given), for which the “activity change, negative = inhibition” value is -2.54% (inactive).

`COc1cccc(C(=O)Nc2ccccc2-c2nnc(-c3ccc(C(C)(C)C)cc3)o2)c1`: the “activity change, negative = inhibition” value is -10.1% (inactive).

In the case of `COc1ccc(Cn2c(CCC(=O)Nc3cc(C)cc(C)c3)nc3cccnc32)cc1`, the “activity change, negative = inhibition” value is -16.6% (inactive).

As for `C[C@@H]1O[C@@H](O[C@@H]2[C@@H](O)[C@H](OCCc3ccc(O)c(O)c3)O[C@H](CO[C@@H]3O[C@H](CO)[C@@H](O)[C@H](O)[C@H]3O)[C@H]2OC(=O)/C=C/c2ccc(O)c(O)c2)[C@H](O)[C@H](O)[C@H]1O`, the “activity change, negative = inhibition” value is 2.01% (inactive).

The values above are taken from PubChem BioAssay AID1845224 (National Center for Advancing Translational Sciences (NCATS), 2023).
